hcDAF12 agonist: H. contortus DAF-12 nuclear receptor activators, primary screen, cell-based, luminescence, HEK293, lit1-tk-luc reporter; HEK293 hcDAF-12 lit1-tk-luc reporter; 0% DMSO, 100% Δ7-dafachronic acid; activation, % at 6.8 µM; 1.4% of 370,000 active; AID 652067, 2013;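 active = activation above the mean of all tested compounds plus 3 SD, cut at about 5.5% in these data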;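 note: 100% = response to 3 µM Δ7-dafachronic acid high control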
Rev-erbA mod: modulators of Rev-erb alpha DNA binding, primary screen, biochemical, FITC-DNA, fluorescence polarization, uHTS; Nuclear receptor subfamily 1 group D member 1 (Homo sapiens), P20393; Rev-erbα–FITC-DNA binding, 90 min; activity, % at 10 µM; 0.79% of 370,000 active; AID 1259318, 2017;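 active = activity above about 14%, limit read from the data; passing the limit was not always enough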;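 note: 0% = DMSO wells with 35 nM protein and 100% = DMSO wells with 750 nM protein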
DAX1 inh-1: DAX1 (NR0B1) inhibitors on StAR promoter, primary screen, cell-based, luminescence, SF-1 (NR5A1), full-length DAX-1 | HEK293T StAR-luciferase reporter, SF-1/DAX-1 repression relief | inhibition, % at 6.8 µM | 1.1% of 370,000 active | AID 652010, 2013;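 active = inhibition above the mean over all tested compounds plus 3 SD, cut at about 3.6% in these data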;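 note: 0% = DAX-1 cells with DMSO and 100% = cells lacking DAX-1 with DMSO; higher inhibition means more luminescence from relief of DAX-1 repression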
ssDAF-12 act: S. stercoralis DAF-12 nuclear receptor activators, primary screen, cell-based, luminescence, HEK293, GRIP1 co-expression, lit1-tk-luc | Nuclear hormone receptor DAF-12 (Strongyloides stercoralis) | HEK293 ssDAF-12/GRIP1 lit1-tk-luc reporter; % of 3 µM dafachronic acid response | activation, % at 6.8 µM | 1% of 370,000 active;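 active = activation above the mean over all tested compounds plus 3 SD, cut at about 0.9% in these data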;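 note: 0% = DMSO-only wells and 100% = 3 µM delta7-dafachronic acid wells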
DAX1 inh-2: DAX1 (NR0B1) inhibitors, primary screen, cell-based, HEK293, Gal4-DAX1, luciferase luminescence. HEK293 Gal4-DAX1 luciferase reporter. 0.99% of 340,000 active. inhibition, % at 6.75 µM;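 active = inhibition above the mean over all tested compounds plus 3 SD, cut at about 4.2% in these data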;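 note: 0% = DAX1-transfected cells with DMSO and 100% = empty-vector control cells with DMSO; inhibition shows as a rise in luminescence from relieved DAX1 repression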
Target sequence (P51843 207-470 limits assumed): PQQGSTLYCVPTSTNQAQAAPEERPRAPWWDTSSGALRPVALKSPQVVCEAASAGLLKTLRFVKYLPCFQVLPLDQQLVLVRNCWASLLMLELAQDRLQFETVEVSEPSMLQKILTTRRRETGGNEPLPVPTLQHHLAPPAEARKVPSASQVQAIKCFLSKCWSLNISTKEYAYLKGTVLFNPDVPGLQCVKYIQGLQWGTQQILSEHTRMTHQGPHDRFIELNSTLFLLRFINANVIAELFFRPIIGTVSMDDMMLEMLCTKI
hgDAF-12 ag: H. glycines DAF-12 receptor agonists, primary screen, cell-based, luminescence, HEK293, GAL4 fusion, UAS-luciferase; 1.8% of 370,000 active; Nuclear hormone receptor DAF-12 (Heterodera glycines), GAL4 fusion; AID 687014, 2013; HEK293 GAL4-hgDAF12 UAS-luciferase reporter, agonist luminescence; normalized to butyrate control; activation, % at 6.8 µM;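 active = activation above a cutoff set at the mean of all screened compounds plus 3 SD, cut at about 10% in these data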;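 note: 0% = DMSO wells and 100% = sodium butyrate wells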
The depositor's hits bear a star; . = no result given. Shown are actives, neighbours in structure and some others; about 4.8% of the full set was active somewhere.

SMILES	hcDAF12 agonist	Rev-erbA mod	DAX1 inh-1	ssDAF-12 act	DAX1 inh-2	hgDAF-12 ag
Cc1sc(NC(=O)c2ccco2)c(C(Nc2ccccn2)c2ccccc2)c1C (stereo not given)	2	2	0	-1	0	11*
c1ccc(CNc2cccnc2)cc1	0	-8	0	-1	1	1
COc1ccc(CNc2nc3ccccc3n2C(C)C)c(O)c1	-3	-2	0	-1	1	0
Cc1cc(NC(=O)c2cccc(Br)c2)n[nH]1	1	-1	0	-1	1	5
O=C(CN1C(=O)C2CC=CCC2C1=O)Nc1nc2ccccc2[nH]1 (stereo not given)	1	-4	0	0	5.4*	2
CCC(C(=O)Nc1c(C)cccc1C)n1c(-c2ccc(=O)[nH]c2)nc2ccccc21 (stereo not given)	5	-7	1	1.5*	.	1
O=C(Nc1ccc(NC(=O)c2ccco2)cc1)c1ccco1	2	4	4.4*	-1	0	7
CCC(=O)NNc1nc2c(F)cc(F)cc2s1	1	-1	0	1.1*	3	5
O=C(CCNC(=O)Cn1ccc2ccccc2c1=O)NCCCN1CCOCC1	0	-6	0	-1	5.1*	2
OC1(c2cccc(C(F)(F)F)c2)CCN(CCN2CCCCC2)CC1	0	1	0	1.6*	2	0
O=C(Cc1ccccc1)Nc1ccc(NC(=O)C2CCCCC2)nc1	-3	2	-1	-2	-1	1
O=C(CCNc1ccccc1)c1ccc2c(c1)OCO2	4	.	3	1	4.8*	11*
Cc1cc(C)c2c(n1)sc1c(=O)n(Cc3ccc(F)cc3)cnc12	0	-1	0	0	4.5*	-1
CCc1ccc(C2c3[nH]c4ccccc4c3CCN2C(=O)c2cc[n+]([O-])cc2)cc1 (stereo not given)	1	3	-1	-1	-2	-2
CC(C)C(NS(=O)(=O)c1ccc2c(c1)oc(=O)n2C)C(=O)N1CCN(c2ccccc2F)CC1 (stereo not given)	-1	0	-1	-1	4.8*	-1
COC(=O)c1nc(-c2ccc(C)cc2)oc1N(C)C	5	2	-1	1.0*	1	2
CC1(C)CC(NCCC(c2ccccc2)c2ccco2)CCO1 (stereo not given)	2	-2	1	-2	8.2*	1
CCCn1c(C)cc(C(=O)Cn2nnc3ccccc3c2=O)c1C	3	3	3	0	1	12*
O=C1NC(=Nc2ccccc2)S/C1=C\c1ccccc1	5	-5	0	1.0*	3	2
CCOC(=O)[C@@]12CN(C(=O)OC(C)(C)C)CC=C1N(Cc1ccc(OC)cc1)C(=O)[C@H]2CC(=O)NCC12CC3CC(CC(C3)C1)C2	-3	-2	-1	-2	.	2
C[C@@H]1CN([C@H](C)CO)C(=O)c2cc(NC(=O)Nc3ccccc3)ccc2O[C@@H](C)CCCCO[C@H]1CN(C)S(C)(=O)=O	-1	4	0	-1	.	-4
CN1OC[C@@H]2CN(CC3CCCCC3)[C@H](c3ccc(-c4ccc(C#N)cc4)cc3)C[C@@H]21	0	5	3	0	.	0
COc1ccccc1/C=C/C=N/NC(=O)c1cnccn1	0	-2	0	-1	-1	8
O=C(c1cccc(F)c1F)N1CCCC(c2nc(-c3cccs3)no2)C1 (stereo not given)	-2	1	1	-1	.	2
O=c1cc(N2CCc3ccccc32)[nH]c(=O)n1-c1ccc(Br)cc1	5.8*	-5	1	-1	-1	-1
SMILES	hcDAF12 agonist	Rev-erbA mod	DAX1 inh-1	ssDAF-12 act	DAX1 inh-2	hgDAF-12 ag
Cc1ccc(-n2nc(C)c3c(C(=O)OCC(=O)N(C)C4CCS(=O)(=O)C4)cc(-c4ccccc4)nc32)cc1 (stereo not given)	6.2*	6	0	-1	0	-3
Brc1ccccc1C1Cc2nnccc2CN1 (stereo not given)	-2	-1	0	-1	.	-4
COc1cc(C(=O)OCC(=O)N2CCCCC2C)ccc1OCc1c(C)noc1C (stereo not given)	-2	1	0	-1	4.7*	7
COCc1cc(N2CCN(C(=O)OC(C)(C)C)C[C@H]2C)ccc1N1CCN(Cc2ccccc2)[C@@H](C)C1	-2	-1	-1	-1	.	3
OCCCN1CCC2(CCC(c3ccccc3)CC2)C1 (stereo not given)	2	3	0	-2	.	2
O=S1(=O)CC2c3ccc(F)cc3CN2CN1C1CCCC1 (stereo not given)	1	3	0	1.0*	.	-1
Cc1nn2c(-c3ccc(F)cc3)ccnc2c1Cl	-1	4	0	-1	1	-1
COc1ccc([C@H]2C=C3CN(C(=O)OC(C)(C)C)S(=O)(=O)[C@H]3C[C@H]2OC(=O)c2ccc(C(F)(F)F)cc2)cc1	5.7*	-4	1	0	2	0
O=C(NC1CCC1)c1ccc(C#Cc2cccc(F)c2)nc1	2	0	0	-1	.	11*
C[C@]12C=CC(=O)C=C1CCC1C2[C@@H](O)C[C@@]2(C)C1CC[C@]2(O)C(=O)COC(=O)CCC(=O)O (stereo not given in full)	.	0	.	.	.	.
CCOC(=O)C1(Cc2ccccc2)CCCN(C(=O)COc2ccccc2OC)C1 (stereo not given)	1	6	3	0	4.3*	8
COC(=O)[C@]12C[C@H](CC(=O)NCc3cccs3)C(=O)N(Cc3cccc4ccccc34)C1=C[C@H](C1CCCC1)O[C@@H]2C	-2	1	0	0	.	-1
O=C(NCCCN1CCC(Cc2ccccc2)CC1)c1ccc2nc(N3CCOCC3)sc2c1	-2	1	1	-1	0	0
COc1ccc(N=Cc2c[nH][nH]c2=O)cc1	0	4	0	-1	0	-3
Brc1ccc(-c2noc(COc3ccc4ccccc4c3)n2)o1	2	-1	0	-1	0	1
CCC(C)NC(=O)C1CCN(S(=O)(=O)c2ccc3[nH]c(=O)oc3c2)CC1 (stereo not given)	-1	-3	1	-1	.	-2
Clc1ccc(CN=C2Nc3ccccc3CS2)cc1	4	0	2	-1	2	10
COc1nc(C)ccc1-c1noc(-c2ccccn2)n1	.	-4	.	.	1	.
